The panel holds about 83,000 compounds, 20% with a hit somewhere; the sample as a whole holds those more often.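 Testing used 96-well plates and a 48-hour single-concentration exposure. Example: -40 means 40% of the starting cells died.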 Active and inactive are the calls of the source. The calls were made as follows: active = growth percent below 10; inactive = the rest.
The molecules below were run on SN12C renal (assay: NCI-60 one-dose screen, 48 h (100 = growth as untreated, 0 = no growth, -100 = all killed)). Conditions: 10 µM unless noted.

| SMILES | growth |
| --- | --- |
| N#CC1(c2ccccc2)CCN(Cc2ccccc2)CC1 | 114% (inactive) |
| O=P1(NCCCl)OCCCN1CCCl (configuration not stated) | 101% (inactive) |
| O=C(CC1(O)C(=O)Nc2ccc(Br)cc21)c1ccc(C(=O)NCC2CCC3(CC2)OOC2(CCCCC2)OO3)cc1 (configuration not stated) | 59.1% (inactive) |
| Cc1ccc(Nc2nc3c(s2)C2=CC[C@@H]4[C@H](CC[C@]5(C)C(=O)CC[C@@H]45)[C@@]2(C)CC3)cc1 | 60% (inactive) |
| C=C1C[C@](OC)([C@H](O)C(=O)N[C@@H](OC)[C@@H]2C[C@@H](O)C(C)(C)[C@@H](C[C@@H](COC)OC)O2)O[C@H](C)[C@@H]1C | -29.9% (active) |
| O=C1C2C(C(=O)[N]1[Hg][c]1cccs1)C1(Cl)C(Cl)=C(Cl)C2(Cl)C1(Cl)Cl (configuration not stated) | -46.9% (active) |
| COc1ccc(/C=C\c2cc(OC)c(OC)c(OC)c2)cc1NC(=O)/C=C/c1ccc(OC)c(OC)c1 | 43.5% (inactive) |
| O=C(O)c1c(Cl)n(Cc2ccc(O)cc2)c2ccc(O)cc12 | 102% (inactive) |
| CC(=O)OCc1cc[c]([Hg][Cl])o1 | 55.9% (inactive) |
| COC(=O)[C@@H](C)C[C@H](Cc1ccccc1)NC(=O)c1csc([C@@H](C[C@H](C(C)C)N(C)C(=O)[C@@H](NC(=O)CN(C)C)C2CC2)OC(C)=O)n1 | 46.8% (inactive) |
| CC(=O)Nc1nc2c(s1)CC[C@@]1(C)C2=CC[C@H]2[C@@H]3CC[C@H](O)[C@@]3(C)CC[C@@H]21 | 74% (inactive) |
| COc1ccc(/C(C)=C(\c2ccc(OCCN3CCOCC3)cc2)c2ccc(OC(=O)Cc3ccccc3)cc2)cc1 | 107% (inactive) |
| O=C(O)C(O)C(O)C1[O][Sb]([c]2ccc([N+](=O)[O-])cc2)[O]C1CO (configuration not stated) | 90.4% (inactive) |
| Fc1c[c-]c(-c2ccccn2)c(F)c1.[CH3-].[Pt+2].c1ccc([PH+](c2ccccc2)c2ccccn2)cc1 | 3.34% (active) |
| CCCCCCCCOC(=O)CCN1CC1 | 106% (inactive) |
| O=C1N[C@@H]2[C@@H](O)[C@@H](O)[C@H](O)C[C@H]2c2cc3c(c(O)c21)OCO3 | -18.4% (active) |
| O=P(Oc1ccc(Cl)cc1)(N1CC1)N1CC1 | 86.7% (inactive) |
| O=C1CC2(CC3(Cl)C(Cl)=C(Cl)C2(Cl)C3(Cl)Cl)C(=O)O1 (configuration not stated) | 107% (inactive) |
| COc1ccc(/C=C/c2cc(OC)c(OC)c(OC)c2)cc1NC(=O)/C=C/c1ccc(F)cc1 | 39.6% (inactive) |
| Nc1cc2nc3ccccc3nc2cc1N | 80.5% (inactive) |
| CN[C@@]1(c2ccccc2Cl)CCCC[C@@H]1NCC1CCCO1 (some centres not stated) | 96.8% (inactive) |
| COc1cc2c(cc1OCCCn1c(-c3ccccn3)nc3ccccc31)N=C[C@@H]1CCCN1C2=O | 26% (inactive) |
| O=C(CC1(O)C(=O)Nc2ccc(Cl)cc21)c1ccc(C(=O)NCC2CCC3(CC2)OOC2(CCCCC2)OO3)cc1 (configuration not stated) | 28.2% (inactive) |
| CNC12C3C4C1C1C2C3C41C(=O)N[C@H](C(=O)N(C)[C@H](C[C@@H](OC(C)=O)c1nc(C(=O)N[C@@H](Cc2ccccc2)C[C@H](C)C(=O)OC)cs1)C(C)C)C1CC1 (some centres not stated) | 31.5% (inactive) |
| c1cc2c(c3c1CCNC3)OCO2 | 100% (inactive) |

What follows are molecules tested on UO-31 renal in the same assay as above. Conditions: 10 µM unless noted.

| SMILES | growth |
| --- | --- |
| NC(=O)CNc1ccc([As]=[As]c2ccc(NCC(N)=O)cc2)cc1 (configuration not stated) | 54.4% (inactive) |
| C/C(=C\c1ccn(-c2ccc(N)cc2)n1)[C@@H]1C[C@@H]2O[C@]2(C)CCC[C@H](C)[C@H](O)[C@@H](C)C(=O)C(C)(C)[C@@H](O)CC(=O)O1 | 38.5% (inactive) |
| CC1(C)N=C(N)N=C(N)N1c1ccc(OCCCNC(=O)Nc2ccc(S(=O)(=O)F)cc2)c(Cl)c1 | 83.6% (inactive) |
| c1ccc(COc2ccc3[nH]cc(CCN(Cc4ccccc4)Cc4ccccc4)c3c2)cc1 | 60.3% (inactive) |
| O=[As](O)(O)c1ccccc1[As](=O)(O)O | 78.8% (inactive) |
| C1CCC([PH+](C2CCCCC2)C2CCCCC2[PH+](C2CCCCC2)C2CCCCC2)CC1.[Au].[CH-]1CCCCC1CC1CCCC[N-]1 (configuration not stated) | -81.4% (active) |
| CCCC(=O)O[C@@H]1C[C@H]2C[C@@H](O[C@@H]3O[C@@H](C)[C@@H](O)[C@@H](O)[C@H]3OC)C[C@@H](C[C@@H](C)/C=C/C=C\C[C@@H]3O[C@@H](C[C@@H]3C)[C@@H](O)C[C@H]3C[C@@]1(O)C(=O)O3)O2 | 34.2% (inactive) |
| CC[S][Hg][Cl] | 87.9% (inactive) |
| COc1cccc2c1c(C(=O)c1ccco1)cn2Cc1ccc(F)cc1 | 77.1% (inactive) |
| CC(=O)c1ccc(C(=O)NCC2CCC3(CC2)OOC2(CCCCC2)OO3)cc1 | -78.4% (active) |
| O=C(N/N=C/c1ccc(N(CCCl)CCCl)cc1)c1cccc2ccccc12 | 78.7% (inactive) |
| O=C(CCCCCNC1=CC(=O)c2ccccc2C1=O)NCCC[Te]c1ccccc1 | 16.9% (inactive) |
| N#CC1(c2ccccc2)CCN(Cc2ccccc2)CC1 | 108% (inactive) |
| O=P1(NCCCl)OCCCN1CCCl (configuration not stated) | 87.5% (inactive) |
| O=C(CC1(O)C(=O)Nc2ccc(Br)cc21)c1ccc(C(=O)NCC2CCC3(CC2)OOC2(CCCCC2)OO3)cc1 (configuration not stated) | -82.4% (active) |
| Cc1ccc(Nc2nc3c(s2)C2=CC[C@@H]4[C@H](CC[C@]5(C)C(=O)CC[C@@H]45)[C@@]2(C)CC3)cc1 | 48.3% (inactive) |
| C=C1C[C@](OC)([C@H](O)C(=O)N[C@@H](OC)[C@@H]2C[C@@H](O)C(C)(C)[C@@H](C[C@@H](COC)OC)O2)O[C@H](C)[C@@H]1C | -61.7% (active) |
| O=C1C2C(C(=O)[N]1[Hg][c]1cccs1)C1(Cl)C(Cl)=C(Cl)C2(Cl)C1(Cl)Cl (configuration not stated) | -29.8% (active) |
| COc1ccc(/C=C\c2cc(OC)c(OC)c(OC)c2)cc1NC(=O)/C=C/c1ccc(OC)c(OC)c1 | 41.6% (inactive) |

| SMILES | growth |
| --- | --- |
| O=C(O)c1c(Cl)n(Cc2ccc(O)cc2)c2ccc(O)cc12 | 61.1% (inactive) |
| CC(=O)OCc1cc[c]([Hg][Cl])o1 | 83.1% (inactive) |
| COC(=O)[C@@H](C)C[C@H](Cc1ccccc1)NC(=O)c1csc([C@@H](C[C@H](C(C)C)N(C)C(=O)[C@@H](NC(=O)CN(C)C)C2CC2)OC(C)=O)n1 | 41.6% (inactive) |
| CC(=O)Nc1nc2c(s1)CC[C@@]1(C)C2=CC[C@H]2[C@@H]3CC[C@H](O)[C@@]3(C)CC[C@@H]21 | 80.3% (inactive) |
| COc1ccc(/C(C)=C(\c2ccc(OCCN3CCOCC3)cc2)c2ccc(OC(=O)Cc3ccccc3)cc2)cc1 | 97% (inactive) |
| O=C(O)C(O)C(O)C1[O][Sb]([c]2ccc([N+](=O)[O-])cc2)[O]C1CO (configuration not stated) | 96.4% (inactive) |
| Fc1c[c-]c(-c2ccccn2)c(F)c1.[CH3-].[Pt+2].c1ccc([PH+](c2ccccc2)c2ccccn2)cc1 | -71.9% (active) |
| CCCCCCCCOC(=O)CCN1CC1 | 92.8% (inactive) |
| O=C1N[C@@H]2[C@@H](O)[C@@H](O)[C@H](O)C[C@H]2c2cc3c(c(O)c21)OCO3 | -31% (active) |
| O=P(Oc1ccc(Cl)cc1)(N1CC1)N1CC1 | 61.1% (inactive) |
| O=C1CC2(CC3(Cl)C(Cl)=C(Cl)C2(Cl)C3(Cl)Cl)C(=O)O1 (configuration not stated) | 63.5% (inactive) |
| COc1ccc(/C=C/c2cc(OC)c(OC)c(OC)c2)cc1NC(=O)/C=C/c1ccc(F)cc1 | 39% (inactive) |
| Nc1cc2nc3ccccc3nc2cc1N | 74.2% (inactive) |
| CN[C@@]1(c2ccccc2Cl)CCCC[C@@H]1NCC1CCCO1 (some centres not stated) | 86.4% (inactive) |
| COc1cc2c(cc1OCCCn1c(-c3ccccn3)nc3ccccc31)N=C[C@@H]1CCCN1C2=O | -53.7% (active) |
| O=C(CC1(O)C(=O)Nc2ccc(Cl)cc21)c1ccc(C(=O)NCC2CCC3(CC2)OOC2(CCCCC2)OO3)cc1 (configuration not stated) | -81.1% (active) |
| CNC12C3C4C1C1C2C3C41C(=O)N[C@H](C(=O)N(C)[C@H](C[C@@H](OC(C)=O)c1nc(C(=O)N[C@@H](Cc2ccccc2)C[C@H](C)C(=O)OC)cs1)C(C)C)C1CC1 (some centres not stated) | 36.3% (inactive) |
| c1cc2c(c3c1CCNC3)OCO2 | 90.2% (inactive) |

Reference: PubChem BioAssay (NCI)
